# Assay outcomes as filed in PubChem.
# Yeast superoxide – yeast age-related superoxide inhibition as caloric restriction mimetic; S. cerevisiae aged cells, superoxide DHE fluorescence; hits give low values; superoxide response (% of plate mean), % at 10 µM; hit rate 0.18% among 330,000; AID 2690;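 active = superoxide response under a set limit, about three screen SD below normal, cut at about 65% in these data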;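 note: yeast aged for seven days with compound at 30 °C before DHE staining; 100% = average MFI of all compound-treated wells on the plate with controls excluded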
# ABCB6 inh MLPCN – human ABCB6 transporter inhibition; Q9NP58; K562-ABCB6 porphyrin accumulation, flow cytometry, 1 h; hits give low values; fluorescence ratio to DMSO, % at 10 µM; hit rate 0.19% among 360,000;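 active = fluorescence ratio to DMSO below 75%, the collection mean minus 3 SD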;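 note: signal is porphyrin accumulated inside mitochondria; 100% equals median channel fluorescence of DMSO control wells; lower ratio means ABCB6 inhibition with less porphyrin fluorescence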
# SKN-1 block – blocks SKN-1 activity in C. elegans. C. elegans VP596 Pgst-4::GFP/RFP ratio, acrylamide-induced, 24 h. inhibition, % at 21.8 µM. hit rate 0.49% among 360,000;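 active = interference check ratio from 0.5 to 1.5 plus GFP to RFP signal ratio inhibition reaching or exceeding a fixed threshold, cut at about 30% in these data, passing the limit was not always enough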
# Platelet DG rel – modulates dense granule release in human platelets | human platelet-rich plasma, SFLLRN dense granule ATP release, luminescence | inhibition, %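 (compounds screened at 7.5 µM in platelet-rich plasma)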 | hit rate 0.22% among 300,000 | AID 1663;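 active = mean replicate score, as percent of positive control, at or above 50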
# VLA-4 inh – inhibition in a human VLA-4 binding assay | VLA-4 expressing cells, ligand binding flow cytometry | inhibition, % (about 7 µM as worked out from the volumes in the protocol) | hit rate 0.2% among 330,000 | AID 2557; in the data active = inhibition above about 50%
# Target sequence (P13612 whole entry, looked up): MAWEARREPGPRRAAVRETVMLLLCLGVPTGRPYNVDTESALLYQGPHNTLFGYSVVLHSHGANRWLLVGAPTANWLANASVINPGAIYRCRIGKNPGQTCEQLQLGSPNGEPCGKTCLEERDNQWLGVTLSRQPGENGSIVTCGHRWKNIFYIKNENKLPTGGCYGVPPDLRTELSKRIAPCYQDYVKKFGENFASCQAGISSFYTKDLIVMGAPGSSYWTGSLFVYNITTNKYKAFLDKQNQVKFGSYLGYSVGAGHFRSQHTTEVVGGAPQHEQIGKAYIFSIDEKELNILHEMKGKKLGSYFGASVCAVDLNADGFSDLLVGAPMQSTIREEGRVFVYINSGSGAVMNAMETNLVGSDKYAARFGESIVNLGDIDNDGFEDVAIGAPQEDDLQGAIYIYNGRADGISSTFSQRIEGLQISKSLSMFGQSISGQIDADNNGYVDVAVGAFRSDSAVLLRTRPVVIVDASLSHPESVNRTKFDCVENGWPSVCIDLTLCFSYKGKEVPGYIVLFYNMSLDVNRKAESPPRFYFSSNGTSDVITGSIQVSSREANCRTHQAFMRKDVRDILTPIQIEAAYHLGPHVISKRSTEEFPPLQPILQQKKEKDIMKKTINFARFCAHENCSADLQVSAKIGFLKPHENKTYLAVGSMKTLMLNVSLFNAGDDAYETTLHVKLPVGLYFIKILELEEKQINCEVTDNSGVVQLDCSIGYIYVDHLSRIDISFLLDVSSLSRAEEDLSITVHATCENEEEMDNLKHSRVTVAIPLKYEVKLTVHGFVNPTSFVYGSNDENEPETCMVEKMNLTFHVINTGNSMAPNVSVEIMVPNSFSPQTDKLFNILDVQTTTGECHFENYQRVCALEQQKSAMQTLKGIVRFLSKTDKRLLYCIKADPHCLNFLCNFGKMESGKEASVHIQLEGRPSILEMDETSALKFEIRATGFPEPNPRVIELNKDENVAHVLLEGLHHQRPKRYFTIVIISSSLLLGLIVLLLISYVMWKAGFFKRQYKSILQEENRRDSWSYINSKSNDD
# * = called active by the depositor; i = inactive; . = no result given. Hits are enriched below; roughly 1.2% of the tested compounds scored in any of these assays.
SMILES,Yeast superoxide,ABCB6 inh MLPCN,SKN-1 block,Platelet DG rel,VLA-4 inh
COC(=O)C[C@H]1C=C[C@@H](NC(=O)C2CC2)[C@@H](CO)O1,.,.,7.9,.,.
Cc1nnc(N2C(=O)C(O)=C(C(=O)c3ccco3)C2c2ccc(C(C)(C)C)cc2)s1 (stereo unspecified),103.5,124.0,-0.4,52.3*,4.2
CCN(CC)c1ccc(N=Nc2nn(C)c(C)c2[N+](=O)[O-])cc1,78.3,105.0,22.0,12.1,11.8
Cc1ccc(S(=O)(=O)N2CCC(C(=O)NN3CCCCC3)CC2)cc1,111.5,97.0,-2.4,.,2.5
Cc1ccc(NC(=O)C2COc3ccccc3O2)cc1 (stereo unspecified),89.3,101.0,1.9,-6.2,-4.0
O=c1[nH]nc(Cc2ccccc2)c2ccccc12,97.4,98.0,0.6,1.3,5.7
COc1ccc(C(=O)Nc2ccc(N3CCCC3)cc2)cc1OC,96.8,114.0,4.8,79.0*,7.7
Cc1ccc(S(=O)(=O)N2CCCC2CNC(=O)C(=O)NCc2ccc3c(c2)OCO3)cc1 (stereo unspecified),.,95.0,-6.4,.,.
O=[N+]([O-])c1ccc(-c2cnc3ccccc3n2)cc1,67.2,97.0,32.4,-8.8,6.6
CC1(C(=O)NS(=O)(=O)c2cccc(F)c2)CCN1C(=O)CC1CCCC1 (stereo unspecified),.,98.0,9.6,.,.
COc1ccc(C(=O)O/N=C(\C)c2ccccc2)cc1,92.2,95.0,13.7,64.9*,17.6
COc1cc(/C=N/n2cnnc2)ccc1OCc1ccc(C)cc1,93.8,101.0,1.8,62.5*,-17.6
Cn1cc(CN(CCO)Cc2cccs2)c(-c2cccc(Cl)c2)n1,98.3,97.0,-2.1,57.5*,1.5
Cc1nc2ccc(C(=O)N(C)Cc3ccco3)cn2c1N(C)CC1CCCCC1,.,101.0,2.8,.,.
COCC(=O)Nc1sc2c(c1C(=O)OC)CCCC2,97.8,95.0,33.8*,-7.3,4.9
COc1ccc(N2CCN(Cc3nc(N)nc(Nc4ccc(C)c(Cl)c4)n3)CC2)cc1,93.0,92.0,36.0*,0.0,-4.8
CC(=O)c1cccc([N+](=O)[O-])c1,84.2,102.0,2.9,.,5.4
Cc1ccc(-c2cc(C(=O)NCc3ccco3)c3ccccc3n2)o1,107.4,98.0,2.8,56.1*,-14.5
CC1CC(C)CN(C(C(=O)NC2CCCCC2)c2cc3ccccc3o2)C1 (stereo unspecified),.,100.0,-6.7,.,.
FC(F)(F)c1ccc(Cl)c(Nc2nnc(-c3ccncc3)s2)c1,.,96.0,-5.5,.,.
Cc1ncoc1C(=O)Nc1ccc2c(c1)OCCO2,100.8,94.0,-2.7,66.2*,.
Cc1ccc(S(=O)(=O)N2CCC(=O)N([C@H](COC(=O)Nc3ccccc3)Cc3ccccc3)CC2)cc1,.,102.0,4.2,.,.
Cc1cccc(C)c1NC(=O)C1(C)CN(S(C)(=O)=O)CC(=O)N1Cc1ccco1 (stereo unspecified),.,.,13.0,.,.
O=C(CSCc1ccco1)c1cccs1,92.6,112.0,-21.4,85.4*,5.4
N#C/C(=C\c1ccc(Cl)cc1Cl)c1n[nH]c(Cn2cncn2)n1,95.0,98.0,44.1*,-2.3,16.2
SMILES,Yeast superoxide,ABCB6 inh MLPCN,SKN-1 block,Platelet DG rel,VLA-4 inh
Oc1c(N=Nc2nn[nH]n2)ccc2ccccc12,.,106.0,53.5*,.,.
CN1/C(=C/C(=S)NC(=O)C2CCC2)C(C)(C)c2ccccc21,97.3,236.0,41.2*,4.1,-75.7
c1ccc2sc(NC3=NCN(C4CCCCC4)CN3)nc2c1,94.3,95.0,3.1,6.9,2.9
Cc1cc(O)cc(O)c1/C=N/NC(=O)c1ccc2c(c1)OCCO2,.,98.0,9.2,.,.
CC(=O)Nc1ccc(NC(=O)C2Cc3c(-c4cccc(F)c4)ccnc3O2)cc1 (stereo unspecified),.,98.0,36.6*,.,.
COc1ccc(NS(=O)(=O)c2ccc3c(c2)n(C)c(=O)n3C)cc1,92.7,106.0,36.8*,-3.8,-7.2
CCOC(=O)C1=C(C)NC(C)=C(C(=O)OCC)C1C(=O)OCC(=O)N1CCCCC1C (stereo unspecified),80.4,98.0,-12.8,.,6.3
Nc1nc2c(nnn2C2CC(O)C(CO)O2)c(=O)[nH]1 (stereo unspecified),.,97.0,12.1,.,.
CO[C@@]1(NC(=O)Cc2cccs2)C(=O)N2C(C(=O)O)=C(COC(N)=O)CS[C@@H]21,102.3,101.0,5.3,3.6,52.1*
CN(C)c1ccc(CC(=O)N2CCCCC2c2cc(C(=O)Nc3cccc(C#N)c3)no2)cc1 (stereo unspecified),.,100.0,-15.9,.,.
O=C(O)c1ccc2c3c(cccc13)C(=O)N(c1cccc3ccccc13)C2=O,120.3,95.0,2.2,0.0,7.8
C[C@H](NC(=O)C1CCN(C(=O)[C@@H]2CCCN2C(=O)OC(C)(C)C)CC1)C(=O)NCc1ccc(F)cc1,.,97.0,1.1,.,.
COc1ccc(-c2ccc3c(=O)cc(-c4ccsc4)oc3c2)cn1,99.3,99.0,47.3*,.,-18.9
O=c1[nH][nH]c2c(N=Cc3ccccc3O)ccc(F)c12,.,101.0,41.7*,.,.
Cc1cc2ccccc2n1CCNC(=O)c1cccs1,83.2,109.0,46.0*,-1.2,2.2
O=C(Nc1ccc(Cl)c(C(F)(F)F)c1)c1ccco1,124.4,104.0,44.4*,.,17.4
COc1ccc(CC(=O)Nc2ccc(-c3nc4cc(C)ccc4o3)c(O)c2)cc1OC,95.8,91.0,35.2*,-8.9,-6.8
CCN1C(=O)/C(=C/N(C)c2ccccc2)OC1=S,104.8,103.0,35.6*,1.9,-15.8
CCn1cc(C(=O)OCC(=O)NCc2ccc3c(c2)OCO3)c(=O)c2ccc(C)nc21,94.2,94.0,35.2*,0.3,8.6
CCCCNC(=O)c1nc(C2CCNCC2)oc1-c1ccccc1,.,.,1.5,.,.
CN(C)C(=O)CN1C(=O)NC2(CCc3ccccc32)C1=O (stereo unspecified),102.4,86.0,37.1*,5.1,3.3
COc1ccc(C2Nc3ccccc3C(=O)N2Cc2ccco2)cc1CN1C(=O)c2ccccc2C1=O (stereo unspecified),96.1,103.0,4.2,-4.7,0.7
Cc1ccc(C(=O)O/N=C(\N)c2ccccn2)cc1,93.9,95.0,4.1,103.7*,10.1
CSc1ccccc1NC(=O)CN(C)CC(=O)Nc1ccccc1N1CCOCC1,111.4,95.0,0.4,-9.0,3.0
CCCCOCCCNC(=O)C[C@@H]1C[C@@]2(C(=O)OCC)CCC=C2N(Cc2cccc3ccccc23)C1=O,.,95.0,0.0,.,.
SMILES,Yeast superoxide,ABCB6 inh MLPCN,SKN-1 block,Platelet DG rel,VLA-4 inh
Cc1nc(-c2cccs2)sc1C(=O)O,109.0,91.0,-0.2,4.5,4.8
COc1cccc(C(=O)/C=C/Nc2cccc(O)c2)c1,109.0,100.0,26.2,67.6*,-10.2
CC1CCCCC1N1CN=C(Nc2nc3ccccc3s2)NC1 (stereo unspecified),115.5,106.0,56.3*,-10.5,-4.7
COc1ccccc1NC(=S)N1CCN(c2ccccn2)CC1,105.5,95.0,-7.0,-2.5,-15.1
COc1ccccc1N=c1oc2cc(O)ccc2cc1C(=O)NCC1CCCO1 (stereo unspecified),106.0,102.0,2.8,1.9,9.5
CC(CCc1ccccc1)NCc1cccc2ccccc12 (stereo unspecified),96.6,100.0,-11.1,0.6,2.7
